Results on one sequence are retold here after article PMC7862700, “An all-to-all approach to the identification of sequence-specific readers for epigenetic DNA modifications on cytosine”.

What all share (test): DAPPL (digital affinity profiling via proximity ligation, sequencing); 10 mM Tris-HCl pH 7.5, 50 mM NaCl, 1 mM DTT, 4% glycerol, room temperature, 30 min; GST-TFs on glutathione beads, 16-mer random dsDNA library, 0.1% formaldehyde crosslink after washing; high values mean tight binding
In one test the target is T1, FEV (Homo sapiens, UniProt Q99581 1-238).
T1 sequence: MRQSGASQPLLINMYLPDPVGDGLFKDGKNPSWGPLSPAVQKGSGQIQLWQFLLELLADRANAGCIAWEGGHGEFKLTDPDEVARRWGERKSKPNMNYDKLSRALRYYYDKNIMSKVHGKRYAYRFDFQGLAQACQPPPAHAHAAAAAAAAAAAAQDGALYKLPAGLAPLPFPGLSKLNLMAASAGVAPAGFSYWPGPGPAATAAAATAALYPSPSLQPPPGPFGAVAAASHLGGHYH
The note with it: protein: recombinant; tags: N-terminal GST; dsDNA, one strand shown. The method in brief: (§1)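 Yeast served to express human transcription factors as GST fusions, which were then captured on glutathione beads and labelled with DNA barcodes. Pooled with a tag-only sample, they were incubated with 200 nmole of a 16-mer random double-stranded DNA library for 30 min at room temperature in Tris/NaCl/DTT/glycerol buffer, washed, crosslinked with 0.1% formaldehyde, ligated by proximity, amplified by PCR and sequenced. Dividing each hexamer's read frequency for a factor by its frequency for the tag-only sample gives the binding signal.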

In another test the target is ETV5 (Homo sapiens, UniProt P41161 1-510). The note with it: protein: recombinant; tags: N-terminal GST; dsDNA, one strand shown. The method, boiled down: as §1
ETV5, sequence (P41161 whole entry): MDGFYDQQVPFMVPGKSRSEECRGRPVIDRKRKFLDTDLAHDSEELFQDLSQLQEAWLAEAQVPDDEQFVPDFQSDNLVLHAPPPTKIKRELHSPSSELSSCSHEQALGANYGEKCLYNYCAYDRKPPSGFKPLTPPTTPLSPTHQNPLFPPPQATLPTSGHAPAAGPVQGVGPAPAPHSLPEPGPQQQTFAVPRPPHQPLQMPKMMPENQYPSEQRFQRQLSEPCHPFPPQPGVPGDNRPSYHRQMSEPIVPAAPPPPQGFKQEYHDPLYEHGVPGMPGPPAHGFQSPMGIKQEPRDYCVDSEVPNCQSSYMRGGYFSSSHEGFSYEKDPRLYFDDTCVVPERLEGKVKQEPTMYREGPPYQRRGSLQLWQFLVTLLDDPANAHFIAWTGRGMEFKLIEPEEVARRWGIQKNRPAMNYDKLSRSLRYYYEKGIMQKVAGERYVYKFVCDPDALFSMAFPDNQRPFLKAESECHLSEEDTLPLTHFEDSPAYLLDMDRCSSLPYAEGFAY
Another test addresses HSF1 (Homo sapiens, UniProt Q00613 1-529). The settings on record: protein: recombinant; tags: N-terminal GST; chain copies: 3; dsDNA, one strand shown. The method in brief:
as §1

Another test addresses T2, SPIC (Homo sapiens, UniProt Q8N5J4 1-248).
T2 sequence: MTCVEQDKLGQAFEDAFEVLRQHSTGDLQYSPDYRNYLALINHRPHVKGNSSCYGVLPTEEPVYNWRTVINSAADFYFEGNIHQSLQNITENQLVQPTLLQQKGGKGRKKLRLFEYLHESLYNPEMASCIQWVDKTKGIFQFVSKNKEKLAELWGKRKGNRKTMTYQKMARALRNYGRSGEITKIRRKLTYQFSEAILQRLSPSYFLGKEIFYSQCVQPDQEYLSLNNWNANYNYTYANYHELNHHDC
The settings on record: protein: recombinant; tags: N-terminal GST; dsDNA, one strand shown. The method, boiled down:
as §1

A further test deals with ELF4 (Homo sapiens, UniProt Q99607 1-663). The note with it: protein: recombinant; tags: N-terminal GST; dsDNA, one strand shown. The method, boiled down: as §1
ELF4, sequence (Q99607 whole entry): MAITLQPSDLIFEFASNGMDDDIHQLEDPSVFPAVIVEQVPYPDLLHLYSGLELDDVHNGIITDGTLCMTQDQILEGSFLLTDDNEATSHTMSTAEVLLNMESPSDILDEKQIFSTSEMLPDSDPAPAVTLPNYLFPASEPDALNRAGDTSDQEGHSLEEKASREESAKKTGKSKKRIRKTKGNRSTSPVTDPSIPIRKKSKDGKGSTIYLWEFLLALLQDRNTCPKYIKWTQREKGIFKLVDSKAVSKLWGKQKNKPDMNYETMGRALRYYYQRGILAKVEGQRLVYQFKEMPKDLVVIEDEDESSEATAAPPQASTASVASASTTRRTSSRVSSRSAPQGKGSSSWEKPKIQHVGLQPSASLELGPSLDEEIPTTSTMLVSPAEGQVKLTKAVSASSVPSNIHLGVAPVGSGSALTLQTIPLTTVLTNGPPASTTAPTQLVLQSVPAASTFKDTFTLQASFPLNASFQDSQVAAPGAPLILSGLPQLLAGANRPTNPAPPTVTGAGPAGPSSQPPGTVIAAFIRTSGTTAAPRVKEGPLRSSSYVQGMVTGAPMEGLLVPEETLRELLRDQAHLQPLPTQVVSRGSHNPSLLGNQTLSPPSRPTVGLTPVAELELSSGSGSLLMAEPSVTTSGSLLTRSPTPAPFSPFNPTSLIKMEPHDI
The target of another test is T3, ELK4 (Homo sapiens, UniProt P28324-2 1-405).
T3 sequence: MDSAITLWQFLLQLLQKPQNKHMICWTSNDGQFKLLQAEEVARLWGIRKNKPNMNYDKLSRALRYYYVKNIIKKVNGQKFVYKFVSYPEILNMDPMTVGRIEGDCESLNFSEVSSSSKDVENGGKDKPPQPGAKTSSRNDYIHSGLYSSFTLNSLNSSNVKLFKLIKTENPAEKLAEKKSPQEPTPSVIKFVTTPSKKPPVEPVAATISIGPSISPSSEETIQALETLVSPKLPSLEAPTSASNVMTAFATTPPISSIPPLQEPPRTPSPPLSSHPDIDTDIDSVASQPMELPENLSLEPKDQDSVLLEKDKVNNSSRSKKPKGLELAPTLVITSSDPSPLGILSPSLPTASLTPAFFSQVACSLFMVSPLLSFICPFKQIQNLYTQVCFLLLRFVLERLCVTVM
The settings on record: protein: recombinant; tags: N-terminal GST; dsDNA, one strand shown. The method in brief: as §1

The target in a further test is T4, ETV2 (Homo sapiens, UniProt O00321 1-342).
T4 sequence: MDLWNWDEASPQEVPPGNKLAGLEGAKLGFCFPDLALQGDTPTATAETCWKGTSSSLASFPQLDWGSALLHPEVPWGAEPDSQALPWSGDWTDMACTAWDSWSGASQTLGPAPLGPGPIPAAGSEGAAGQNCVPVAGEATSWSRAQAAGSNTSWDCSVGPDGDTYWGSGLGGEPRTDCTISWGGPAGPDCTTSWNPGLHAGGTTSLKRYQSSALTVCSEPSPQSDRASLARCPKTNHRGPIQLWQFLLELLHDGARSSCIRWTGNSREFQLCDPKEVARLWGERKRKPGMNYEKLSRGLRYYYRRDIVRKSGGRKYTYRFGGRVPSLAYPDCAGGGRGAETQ
The note with it: protein: recombinant; tags: N-terminal GST; dsDNA, one strand shown. The method in brief:
as §1

Another test has as its target T5, ELF3 (Homo sapiens, UniProt P78545 1-371).
T5 sequence: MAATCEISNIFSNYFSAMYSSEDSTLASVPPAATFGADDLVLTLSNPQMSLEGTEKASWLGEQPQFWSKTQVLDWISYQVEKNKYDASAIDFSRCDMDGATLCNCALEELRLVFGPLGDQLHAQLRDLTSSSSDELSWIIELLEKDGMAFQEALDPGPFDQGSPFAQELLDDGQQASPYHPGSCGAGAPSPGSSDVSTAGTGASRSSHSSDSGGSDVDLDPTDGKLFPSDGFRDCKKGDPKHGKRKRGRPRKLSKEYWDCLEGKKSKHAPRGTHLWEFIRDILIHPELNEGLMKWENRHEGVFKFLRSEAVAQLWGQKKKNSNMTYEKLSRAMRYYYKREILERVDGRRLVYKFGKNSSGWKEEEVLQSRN
The note with it: protein: recombinant; tags: N-terminal GST; dsDNA, one strand shown. The method, boiled down:
as §1

The target of another test is CRX (Homo sapiens, UniProt O43186 1-299). The settings on record: protein: recombinant; tags: N-terminal GST; dsDNA, one strand shown. The method in brief:
as §1

The target of the next test is ETV1 (Homo sapiens, UniProt P50549 1-477). The note with it: protein: recombinant; tags: N-terminal GST; dsDNA, one strand shown. The method in brief:
as §1

The target in another test is T6, ERF (Homo sapiens, UniProt P50548 1-548).
T6 sequence: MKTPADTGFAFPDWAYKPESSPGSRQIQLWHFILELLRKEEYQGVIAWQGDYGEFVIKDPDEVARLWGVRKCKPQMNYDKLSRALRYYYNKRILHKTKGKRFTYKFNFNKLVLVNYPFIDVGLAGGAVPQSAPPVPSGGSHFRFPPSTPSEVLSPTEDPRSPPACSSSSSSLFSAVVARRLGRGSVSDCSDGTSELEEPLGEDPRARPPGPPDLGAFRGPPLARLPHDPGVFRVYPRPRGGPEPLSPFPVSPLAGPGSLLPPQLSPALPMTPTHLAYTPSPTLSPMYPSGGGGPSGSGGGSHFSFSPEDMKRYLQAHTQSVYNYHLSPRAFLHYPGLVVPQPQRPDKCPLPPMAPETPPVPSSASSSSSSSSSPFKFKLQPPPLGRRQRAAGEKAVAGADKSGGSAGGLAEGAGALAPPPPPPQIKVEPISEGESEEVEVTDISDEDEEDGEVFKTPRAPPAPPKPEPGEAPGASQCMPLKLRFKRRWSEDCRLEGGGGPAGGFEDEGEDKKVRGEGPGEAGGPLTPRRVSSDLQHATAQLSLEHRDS
The note with it: protein: recombinant; tags: N-terminal GST; dsDNA, one strand shown. The method, boiled down: as §1

A further test addresses T7, ETV3L (Homo sapiens, UniProt Q6ZN32 1-361).
T7 sequence: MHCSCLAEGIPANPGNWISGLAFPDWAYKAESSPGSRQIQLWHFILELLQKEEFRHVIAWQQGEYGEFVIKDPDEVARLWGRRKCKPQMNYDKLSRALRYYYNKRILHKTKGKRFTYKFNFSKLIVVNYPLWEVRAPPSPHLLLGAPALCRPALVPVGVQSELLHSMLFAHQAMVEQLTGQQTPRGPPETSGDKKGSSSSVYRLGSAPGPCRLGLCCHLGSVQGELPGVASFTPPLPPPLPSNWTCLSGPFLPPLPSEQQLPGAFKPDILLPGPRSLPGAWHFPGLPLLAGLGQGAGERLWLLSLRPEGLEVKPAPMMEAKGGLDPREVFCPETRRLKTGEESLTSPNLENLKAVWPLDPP
The settings on record: protein: recombinant; tags: N-terminal GST; dsDNA, one strand shown. The method, boiled down: as §1

In the next test the target is T8, ETS2 (Homo sapiens, UniProt P15036 1-469).
T8 sequence: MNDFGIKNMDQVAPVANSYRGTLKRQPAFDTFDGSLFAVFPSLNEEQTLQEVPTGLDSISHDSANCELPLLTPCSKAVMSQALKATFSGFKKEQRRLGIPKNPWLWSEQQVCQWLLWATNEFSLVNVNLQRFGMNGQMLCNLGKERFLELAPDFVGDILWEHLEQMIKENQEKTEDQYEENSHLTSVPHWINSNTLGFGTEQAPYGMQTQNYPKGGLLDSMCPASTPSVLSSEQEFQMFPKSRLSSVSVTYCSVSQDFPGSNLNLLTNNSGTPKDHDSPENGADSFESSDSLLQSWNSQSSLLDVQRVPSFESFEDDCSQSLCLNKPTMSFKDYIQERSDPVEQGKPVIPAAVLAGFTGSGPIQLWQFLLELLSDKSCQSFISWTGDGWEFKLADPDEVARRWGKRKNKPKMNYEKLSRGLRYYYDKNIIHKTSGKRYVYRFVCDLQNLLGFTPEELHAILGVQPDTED
The settings on record: protein: recombinant; tags: N-terminal GST; dsDNA, one strand shown. The method in brief: as §1

The next test addresses T9, SPDEF (Homo sapiens, UniProt O95238 1-335).
T9 sequence: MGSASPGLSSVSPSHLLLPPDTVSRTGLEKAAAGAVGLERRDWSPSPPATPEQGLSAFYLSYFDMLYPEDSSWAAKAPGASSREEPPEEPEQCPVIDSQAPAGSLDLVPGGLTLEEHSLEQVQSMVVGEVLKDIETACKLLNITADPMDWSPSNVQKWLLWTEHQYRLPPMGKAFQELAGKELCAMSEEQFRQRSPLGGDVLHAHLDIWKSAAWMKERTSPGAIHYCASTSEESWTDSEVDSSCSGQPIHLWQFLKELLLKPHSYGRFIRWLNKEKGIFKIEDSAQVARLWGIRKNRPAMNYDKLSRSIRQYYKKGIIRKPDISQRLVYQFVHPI
The note with it: protein: recombinant; tags: N-terminal GST; dsDNA, one strand shown. The method in brief: as §1

The target of a further test is T10, ETV7 (Homo sapiens, UniProt Q9Y603 1-341).
T10 sequence: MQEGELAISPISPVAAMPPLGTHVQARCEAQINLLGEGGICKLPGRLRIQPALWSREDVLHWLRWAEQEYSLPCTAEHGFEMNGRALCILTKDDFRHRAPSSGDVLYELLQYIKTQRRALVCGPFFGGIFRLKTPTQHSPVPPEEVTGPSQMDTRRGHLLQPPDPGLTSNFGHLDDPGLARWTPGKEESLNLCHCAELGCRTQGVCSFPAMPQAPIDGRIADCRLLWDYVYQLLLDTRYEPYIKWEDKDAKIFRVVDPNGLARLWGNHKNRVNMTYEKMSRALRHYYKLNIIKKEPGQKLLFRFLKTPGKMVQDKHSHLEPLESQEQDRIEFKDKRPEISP
The note with it: protein: recombinant; tags: N-terminal GST; dsDNA, one strand shown. The method in brief: as §1

For the next test, the target named is T11, ELF5 (Homo sapiens, UniProt Q9UKW6-2 1-255).
T11 sequence: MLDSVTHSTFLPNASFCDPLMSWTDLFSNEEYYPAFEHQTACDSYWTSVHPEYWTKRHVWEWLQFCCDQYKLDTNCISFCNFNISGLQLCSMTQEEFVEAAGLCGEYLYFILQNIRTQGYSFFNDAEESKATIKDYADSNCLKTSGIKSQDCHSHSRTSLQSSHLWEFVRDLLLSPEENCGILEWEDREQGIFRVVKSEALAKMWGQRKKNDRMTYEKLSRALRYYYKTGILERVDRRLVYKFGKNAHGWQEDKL
The note with it: protein: recombinant; tags: N-terminal GST; dsDNA, one strand shown. The method, boiled down:
as §1

Another test deals with T12, ETV3 (Homo sapiens, UniProt P41162-2 1-143).
T12 sequence: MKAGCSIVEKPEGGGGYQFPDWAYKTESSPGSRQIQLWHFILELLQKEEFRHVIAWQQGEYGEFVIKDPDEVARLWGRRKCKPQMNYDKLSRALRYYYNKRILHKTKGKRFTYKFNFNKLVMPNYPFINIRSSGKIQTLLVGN
The note with it: protein: recombinant; tags: N-terminal GST; dsDNA, one strand shown. The method, boiled down: as §1

The next test deals with ETV6 (Homo sapiens, UniProt P41212 1-452). The note with it: protein: recombinant; tags: N-terminal GST; dsDNA, one strand shown. The method in brief:
as §1

HSF1, sequence (Q00613 whole entry): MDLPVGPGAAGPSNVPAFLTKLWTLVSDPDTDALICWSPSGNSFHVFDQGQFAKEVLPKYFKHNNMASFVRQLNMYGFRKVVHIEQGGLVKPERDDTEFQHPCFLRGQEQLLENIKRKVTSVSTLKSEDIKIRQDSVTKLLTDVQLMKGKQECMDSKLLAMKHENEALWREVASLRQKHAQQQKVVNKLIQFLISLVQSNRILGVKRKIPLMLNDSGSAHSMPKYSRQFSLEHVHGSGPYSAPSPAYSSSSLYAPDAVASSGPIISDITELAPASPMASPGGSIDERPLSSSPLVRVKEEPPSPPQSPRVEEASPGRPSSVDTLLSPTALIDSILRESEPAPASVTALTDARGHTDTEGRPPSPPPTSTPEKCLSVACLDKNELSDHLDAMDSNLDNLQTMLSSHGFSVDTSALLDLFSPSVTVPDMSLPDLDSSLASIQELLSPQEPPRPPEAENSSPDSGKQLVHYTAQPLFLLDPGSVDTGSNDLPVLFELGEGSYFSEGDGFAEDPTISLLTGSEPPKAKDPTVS
ETV1, sequence (P50549 whole entry): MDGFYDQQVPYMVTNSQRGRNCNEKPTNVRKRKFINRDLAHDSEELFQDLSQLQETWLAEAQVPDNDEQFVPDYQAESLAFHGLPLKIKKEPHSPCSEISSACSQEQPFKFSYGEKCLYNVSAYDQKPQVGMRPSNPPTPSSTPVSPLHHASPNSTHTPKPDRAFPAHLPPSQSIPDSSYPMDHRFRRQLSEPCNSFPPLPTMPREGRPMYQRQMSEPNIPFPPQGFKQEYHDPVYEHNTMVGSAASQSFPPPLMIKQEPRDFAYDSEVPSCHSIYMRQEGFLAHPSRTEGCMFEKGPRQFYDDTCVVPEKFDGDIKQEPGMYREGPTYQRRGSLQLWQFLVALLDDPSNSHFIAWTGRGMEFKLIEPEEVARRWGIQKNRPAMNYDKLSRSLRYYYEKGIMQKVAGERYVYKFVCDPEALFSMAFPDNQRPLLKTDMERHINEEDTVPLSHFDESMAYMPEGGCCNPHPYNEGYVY
ETV6, sequence (P41212 whole entry): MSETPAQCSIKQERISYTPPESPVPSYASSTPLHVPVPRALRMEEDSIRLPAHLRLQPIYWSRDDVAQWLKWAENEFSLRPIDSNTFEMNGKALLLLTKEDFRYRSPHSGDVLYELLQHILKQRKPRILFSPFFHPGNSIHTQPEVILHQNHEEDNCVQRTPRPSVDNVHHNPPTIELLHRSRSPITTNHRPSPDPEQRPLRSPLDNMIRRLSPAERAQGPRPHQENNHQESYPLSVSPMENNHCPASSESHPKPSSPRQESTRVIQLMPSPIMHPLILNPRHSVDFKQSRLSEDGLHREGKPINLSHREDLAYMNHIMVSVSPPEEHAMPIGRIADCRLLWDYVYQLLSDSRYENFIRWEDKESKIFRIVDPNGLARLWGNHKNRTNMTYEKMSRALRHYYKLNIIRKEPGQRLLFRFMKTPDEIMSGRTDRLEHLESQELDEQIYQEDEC
CRX, sequence (O43186 whole entry): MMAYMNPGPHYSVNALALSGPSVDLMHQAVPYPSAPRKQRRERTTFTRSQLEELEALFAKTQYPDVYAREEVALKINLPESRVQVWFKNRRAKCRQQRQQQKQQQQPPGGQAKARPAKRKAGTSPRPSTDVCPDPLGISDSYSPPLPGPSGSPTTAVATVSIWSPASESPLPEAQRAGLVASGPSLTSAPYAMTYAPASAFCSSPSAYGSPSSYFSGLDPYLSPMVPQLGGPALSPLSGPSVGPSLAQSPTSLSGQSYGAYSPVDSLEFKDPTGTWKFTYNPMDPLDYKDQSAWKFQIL

Consider TATGGG, for which the binding signal is 1.13 fold enrichment (6-mer frequency, TF over GST control) with FEV; 1.18 fold enrichment (6-mer frequency, TF over GST control) with ETV5; 1.1 fold enrichment (6-mer frequency, TF over GST control) with HSF1; 1.32 fold enrichment (6-mer frequency, TF over GST control) with SPIC; 1.18 fold enrichment (6-mer frequency, TF over GST control) in the test with ELF4; 1.14 fold enrichment (6-mer frequency, TF over GST control) with ELK4. Moreover, the binding signal with ETV2 was 1.11 fold enrichment (6-mer frequency, TF over GST control); with ELF3, 1.18 fold enrichment (6-mer frequency, TF over GST control); with CRX, 1.36 fold enrichment (6-mer frequency, TF over GST control); with ETV1 it was 1.2 fold enrichment (6-mer frequency, TF over GST control); with ERF, 1.19 fold enrichment (6-mer frequency, TF over GST control); with ETV3L, 1.13 fold enrichment (6-mer frequency, TF over GST control). For the same sequence, the binding signal was 1.15 fold enrichment (6-mer frequency, TF over GST control) with ETS2; 1.14 fold enrichment (6-mer frequency, TF over GST control) in the test with SPDEF; 1.24 fold enrichment (6-mer frequency, TF over GST control) with ETV7; 1.16 fold enrichment (6-mer frequency, TF over GST control) with ELF5; 1.17 fold enrichment (6-mer frequency, TF over GST control) with ETV3; 1.34 fold enrichment (6-mer frequency, TF over GST control) with ETV6.
